{"source": "the supplement of paper PMC7724964", "binders": {"B1": {"name": "unnamed (peptide)", "chain": "WMWDGLAVVHMVPESV"}, "B2": {"name": "unnamed (peptide)", "chain": "TPWWETTSTVMTYIKM"}, "B3": {"name": "unnamed (peptide)", "chain": "EQWWHTPQSVQAWINS"}, "B4": {"name": "unnamed (peptide)", "chain": "MWMWDGMQVVHLFEQY"}, "B5": {"name": "unnamed (peptide)", "chain": "HEMFLWDGETVMQVWW"}, "B6": {"name": "unnamed (peptide)", "chain": "VTPQEMWEEYIATLQI"}, "B7": {"name": "unnamed (peptide)", "chain": "WTWMGDEEVFYHESLL"}, "B8": {"name": "unnamed (peptide)", "chain": "NDQYTWSQVHQGWLPL"}, "B9": {"name": "unnamed (peptide)", "chain": "DVWYTTSESIIQYMQS"}, "B10": {"name": "unnamed (peptide)", "chain": "DPGWYWEPAMLEAEWA"}, "B11": {"name": "unnamed (peptide)", "chain": "EPDYGTAWFQHMMQEW"}, "B12": {"name": "unnamed (peptide)", "chain": "VVYTGVDHNGNMYPVR"}, "B13": {"name": "unnamed (peptide)", "chain": "ERVMDLNGNWITKSVA"}, "B14": {"name": "unnamed (peptide)", "chain": "DFNNNTGPRLAAETIV"}, "B15": {"name": "unnamed (peptide)", "chain": "TGENNNVMPPHLSEHV"}, "B16": {"name": "unnamed (peptide)", "chain": "YYLDENQNWISEGFLW"}, "B17": {"name": "unnamed (peptide)", "chain": "PWHARDMNGNWTQRIE"}, "B18": {"name": "unnamed (peptide)", "chain": "YEEFLDLNSNLQGLKT"}, "B19": {"name": "unnamed (peptide)", "chain": "RSDYARDANGNMVVEF"}, "B20": {"name": "unnamed (peptide)", "chain": "YFYLDSNNNQVIPSSV"}, "B21": {"name": "unnamed (peptide)", "chain": "MEVFDMNGNYPVRSRT"}, "B22": {"name": "unnamed (peptide)", "chain": "WLAQDYNNNHMWLDWK"}, "B23": {"name": "unnamed (peptide)", "chain": "WREEPHFHRDENGNII"}, "B24": {"name": "unnamed (peptide)", "chain": "IVDTYWAMENNNVGTV"}, "B25": {"name": "unnamed (peptide)", "chain": "AHFELMNNNWLVPEFW"}, "B26": {"name": "unnamed (peptide)", "chain": "NTMWFDLWDINNNPLS"}, "B27": {"name": "unnamed (peptide)", "chain": "FEEMELVGDLNNNMMP"}, "B28": {"name": "unnamed (peptide)", "chain": "MGQLQDMQNNNWVPIV"}, "B29": {"name": "unnamed (peptide)", "chain": "MVDLNGNTYSESMVAV"}}, "key": {"[1]": {"target": "T1, SPRED3 1-117 WH1 (domain begin residue: 1, domain end residue: 117), Q2MJR0", "T1 chain": "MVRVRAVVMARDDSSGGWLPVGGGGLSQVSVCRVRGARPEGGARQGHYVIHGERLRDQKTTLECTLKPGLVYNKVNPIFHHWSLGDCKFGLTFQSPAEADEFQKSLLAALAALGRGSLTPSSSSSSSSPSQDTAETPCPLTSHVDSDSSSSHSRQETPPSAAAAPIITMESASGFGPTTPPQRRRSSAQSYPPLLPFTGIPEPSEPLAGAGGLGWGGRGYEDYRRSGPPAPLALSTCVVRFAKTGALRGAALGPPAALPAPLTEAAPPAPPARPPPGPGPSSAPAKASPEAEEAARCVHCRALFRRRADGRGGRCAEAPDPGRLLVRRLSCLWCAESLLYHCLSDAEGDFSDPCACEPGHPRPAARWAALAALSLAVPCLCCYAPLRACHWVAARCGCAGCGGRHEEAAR", "assay": "phage ELISA signal ratio (GST-PRM binding over GST background); higher = stronger binding of peptide-phage to the PRM", "how_it_was_run": "(§1)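 Each value is the phage ELISA signal on the glutathione S-transferase (GST)-domain fusion divided by the signal on GST alone. Human peptide recognition domains were expressed in 96-well plates, fused to the C-terminus of GST, and selected against an M13 phage library carrying randomized, cysteine-free, glycine-flanked hexadecapeptides on the gene-8 major coat protein. After five selection rounds, approximately 48 individual clones from rounds 4 and 5 were tested by phage ELISA, and positive clones were sequenced.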"}, "[2]": {"target": "T2, SPSB2 26-221 SPRY (domain begin residue: 26, domain end residue: 221), Q99619", "T2 chain": "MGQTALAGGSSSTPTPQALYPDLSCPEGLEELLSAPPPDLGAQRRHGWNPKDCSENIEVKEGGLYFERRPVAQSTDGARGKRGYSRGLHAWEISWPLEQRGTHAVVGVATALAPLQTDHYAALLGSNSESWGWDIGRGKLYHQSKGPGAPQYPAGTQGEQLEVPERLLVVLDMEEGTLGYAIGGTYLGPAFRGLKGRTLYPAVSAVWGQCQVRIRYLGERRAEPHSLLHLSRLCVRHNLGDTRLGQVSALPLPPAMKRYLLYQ", "assay": "phage ELISA signal ratio (GST-PRM binding over GST background); higher = stronger binding of peptide-phage to the PRM", "how_it_was_run": "as §1"}}, "data": [{"binder": "B1", "values": [{"measurement": "phage ELISA signal ratio", "setting": "[1]", "result": 8.68}]}, {"binder": "B2", "values": [{"measurement": "phage ELISA signal ratio", "setting": "[1]", "result": 19.4}]}, {"binder": "B3", "values": [{"measurement": "phage ELISA signal ratio", "setting": "[1]", "result": 19.5}]}, {"binder": "B4", "values": [{"measurement": "phage ELISA signal ratio", "setting": "[1]", "result": 20.5}]}, {"binder": "B5", "values": [{"measurement": "phage ELISA signal ratio", "setting": "[1]", "result": 20.8}]}, {"binder": "B6", "values": [{"measurement": "phage ELISA signal ratio", "setting": "[1]", "result": 23.4}]}, {"binder": "B7", "values": [{"measurement": "phage ELISA signal ratio", "setting": "[1]", "result": 23.8}]}, {"binder": "B8", "values": [{"measurement": "phage ELISA signal ratio", "setting": "[1]", "result": 26.5}]}, {"binder": "B9", "values": [{"measurement": "phage ELISA signal ratio", "setting": "[1]", "result": 27.7}]}, {"binder": "B10", "values": [{"measurement": "phage ELISA signal ratio", "setting": "[1]", "result": 28.4}]}, {"binder": "B11", "values": [{"measurement": "phage ELISA signal ratio", "setting": "[1]", "result": 31}]}, {"binder": "B12", "values": [{"measurement": "phage ELISA signal ratio", "setting": "[2]", "result": 9.45}]}, {"binder": "B13", "values": [{"measurement": "phage ELISA signal ratio", "setting": "[2]", "result": 10.8}]}, {"binder": "B14", "values": [{"measurement": "phage ELISA signal ratio", "setting": "[2]", "result": 11.5}]}, {"binder": "B15", "values": [{"measurement": "phage ELISA signal ratio", "setting": "[2]", "result": 11.7}]}, {"binder": "B16", "values": [{"measurement": "phage ELISA signal ratio", "setting": "[2]", "result": 12.1}]}, {"binder": "B17", "values": [{"measurement": "phage ELISA signal ratio", "setting": "[2]", "result": 12.3}]}, {"binder": "B18", "values": [{"measurement": "phage ELISA signal ratio", "setting": "[2]", "result": 12.3}]}, {"binder": "B19", "values": [{"measurement": "phage ELISA signal ratio", "setting": "[2]", "result": 21.3}]}, {"binder": "B20", "values": [{"measurement": "phage ELISA signal ratio", "setting": "[2]", "result": 21.9}]}, {"binder": "B21", "values": [{"measurement": "phage ELISA signal ratio", "setting": "[2]", "result": 25}]}, {"binder": "B22", "values": [{"measurement": "phage ELISA signal ratio", "setting": "[2]", "result": 27.1}]}, {"binder": "B23", "values": [{"measurement": "phage ELISA signal ratio", "setting": "[2]", "result": 28.9}]}, {"binder": "B24", "values": [{"measurement": "phage ELISA signal ratio", "setting": "[2]", "result": 29.6}]}, {"binder": "B25", "values": [{"measurement": "phage ELISA signal ratio", "setting": "[2]", "result": 30.8}]}, {"binder": "B26", "values": [{"measurement": "phage ELISA signal ratio", "setting": "[2]", "result": 32.3}]}, {"binder": "B27", "values": [{"measurement": "phage ELISA signal ratio", "setting": "[2]", "result": 32.8}]}, {"binder": "B28", "values": [{"measurement": "phage ELISA signal ratio", "setting": "[2]", "result": 33.8}]}, {"binder": "B29", "values": [{"measurement": "phage ELISA signal ratio", "setting": "[2]", "result": 33.8}]}]}
